In assay [1] the target is Nuclear receptor coactivator 3 (Homo sapiens) (UniProt Q9Y6Q9). The experiment in a line: NCOA3 GAL4-fusion reporter inhibition – cell-based, luminescence, quadruplicate, confirmation (AID 588792).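 Also: 0% = DMSO treated cells and 100% = gossypol at 36 µM.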 As to conditions: HEK293 GAL4-SRC3 luciferase reporter, at 3.6 µM, active compounds read high. Background: Reporter assays use an easily measured gene product as a stand-in for the process of interest.

The test system of assay [2] is transactivating tegument protein VP16 (Human herpesvirus 1), Gal4-VP16 luciferase reporter. Briefly: repression of VP16-driven luciferase reporter – cell-based, luminescence, high throughput, counter-screen for SRC3 inhibitor project (AID 588794; in the data active = inhibition above about 30%). As to conditions: mammalian cells, at 3.6 µM, active compounds read high.
A short description of assay [3]: StAR promoter reporter inhibitors, counter-screen for LRH-1 inverse agonist project, cell-based, luminescence, high throughput (AID 651611; in the data active = inhibition above about 28%). As to conditions: StAR promoter luciferase reporter counterscreen, at 3.6 µM, active compounds read high.
Assay [4] deals with Nuclear receptor subfamily 5 group A member 2 (Homo sapiens) (UniProt O00482). The experiment in a line: NR5A2 activity suppression in reporter cells – cell-based, luminescence, confirmation (AID 651613; in the data active = inhibition above about 42%;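 also: HEK293T cells co-transfected with LRH-1 and StAR promoter luciferase reporter; 0% = vehicle wells and 100% = parental cells lacking receptor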). Particulars: cell-based LRH-1 luciferase reporter, inverse agonism; at 3.6 µM; active compounds read high.
Assay [5] deals with Steroidogenic factor 1 (Homo sapiens) (UniProt Q13285). The experiment in a line: inverse agonism at SF1 nuclear receptor – cell-based, luminescence, high throughput, counter-screen for LRH-1 inverse agonist project (AID 651614; in the data active = inhibition above about 44%;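 also: cells cotransfected with StAR promoter reporter and SF1 expression vector; 0% = vehicle on cells with receptor and 100% = vehicle on cells lacking receptor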). Particulars: cell-based SF1 luciferase reporter, at 3.6 µM, active compounds read high.
The nature of assay [6]: compounds suppressing VP16-driven luciferase signal – cell-based, luminescence, high throughput, counter-screen for LRH-1 inverse agonist project (AID 651615; in the data active = inhibition above about 33%). Particulars: Gal4-VP16 luciferase reporter cells, at 3.6 µM, active compounds read high. (In general: A counterscreen serves to expose hits that act by an unwanted route or on another target.)
Assay [7] relates to transactivating tegument protein VP16 (Human herpesvirus 1). Briefly: compounds suppressing VP16-driven luciferase signal – cell-based, luminescence, single concentration, counter-screen for SRC2 inhibitor project (AID 652007; in the data active = inhibition above about 36%). As to conditions: cell-based VP16 transactivation luciferase reporter, at 8.9 µM, active compounds read high.
The target of assay [8] is Nuclear receptor coactivator 2 (Homo sapiens) (UniProt Q15596). Briefly: inhibition of GAL4-SRC2 driven luciferase expression – cell-based, luminescence, HEK293, triplicate, confirmation (AID 652008;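 active = mean inhibition above 46.5%, the solvent-only control mean plus 3 SD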;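 also: 0% = DMSO-treated cells and 100% = Gossypol at 36 µM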). Particulars: HEK293 GAL4-SRC2 luciferase reporter, at 8.9 µM, active compounds read high.
The nature of assay [9]: VP16-driven transactivation reporter suppression – cell-based, luminescence, HEK293, counter-screen for COUP-TFII antagonist project (AID 687007; in the data active = inhibition above about 13%). As to conditions: HEK293 Gal4-VP16 luciferase reporter, at 8.5 µM, active compounds read high.
The target of assay [10] is COUP transcription factor 2 (Homo sapiens) (UniProt P24468). The experiment in a line: retest of COUP-TFII reporter suppressors – cell-based, luciferase reporter, HEK293, triplicate, confirmation (AID 687008;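 active = mean inhibition over three repeats above a set limit taken from the earlier primary screen, cut at about 38% in these data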;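 also: 100% = cells given the luciferase reporter alone without the COUP-TF2 vector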). Particulars: HEK293 NGFI-A luciferase reporter, luminescence; at 8.5 µM; active compounds read high.

Usually inhibition stands for the relative decrease from the control value, in per cent.

Each structure is given as a SMILES string. A number with no mark means an inactive call. Some of the results follow. The source made the active and inactive calls.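 The calls were made as follows, unless noted: active = mean inhibition over 43.08%, the solvent-only control mean plus 3 SD; inactive = the rest.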

Chain of Nuclear receptor subfamily 5 group A member 2 (Homo sapiens) (O00482 whole entry, looked up): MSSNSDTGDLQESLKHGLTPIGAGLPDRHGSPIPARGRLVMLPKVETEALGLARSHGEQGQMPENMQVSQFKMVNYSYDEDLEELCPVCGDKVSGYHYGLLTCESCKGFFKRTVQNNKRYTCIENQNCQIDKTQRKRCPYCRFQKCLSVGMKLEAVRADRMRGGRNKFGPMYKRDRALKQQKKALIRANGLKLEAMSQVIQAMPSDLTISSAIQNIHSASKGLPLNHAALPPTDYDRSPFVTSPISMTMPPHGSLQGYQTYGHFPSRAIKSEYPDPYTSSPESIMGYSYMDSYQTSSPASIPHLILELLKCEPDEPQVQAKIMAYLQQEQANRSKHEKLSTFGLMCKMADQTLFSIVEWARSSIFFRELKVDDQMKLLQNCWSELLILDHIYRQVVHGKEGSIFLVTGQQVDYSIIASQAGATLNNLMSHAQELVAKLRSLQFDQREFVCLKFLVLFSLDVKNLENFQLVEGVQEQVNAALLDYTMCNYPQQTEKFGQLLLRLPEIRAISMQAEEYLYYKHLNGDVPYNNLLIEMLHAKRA
Chain of Steroidogenic factor 1 (Homo sapiens) (Q13285 whole entry, looked up, the tested form may be a part): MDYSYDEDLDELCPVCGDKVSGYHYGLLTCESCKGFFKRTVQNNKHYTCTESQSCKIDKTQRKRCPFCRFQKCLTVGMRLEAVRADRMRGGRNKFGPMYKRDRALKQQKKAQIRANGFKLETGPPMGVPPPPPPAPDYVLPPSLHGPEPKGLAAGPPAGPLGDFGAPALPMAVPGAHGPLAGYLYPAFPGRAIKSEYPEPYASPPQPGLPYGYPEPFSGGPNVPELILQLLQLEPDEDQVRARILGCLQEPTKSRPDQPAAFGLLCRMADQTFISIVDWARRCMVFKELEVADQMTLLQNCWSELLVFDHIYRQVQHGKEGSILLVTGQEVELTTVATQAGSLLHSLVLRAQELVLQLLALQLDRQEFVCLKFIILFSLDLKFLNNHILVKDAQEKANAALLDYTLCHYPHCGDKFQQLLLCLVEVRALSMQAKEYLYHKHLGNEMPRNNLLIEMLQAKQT
Chain of Nuclear receptor coactivator 3 (Homo sapiens) (Q9Y6Q9 whole entry, looked up, the tested form may be a part): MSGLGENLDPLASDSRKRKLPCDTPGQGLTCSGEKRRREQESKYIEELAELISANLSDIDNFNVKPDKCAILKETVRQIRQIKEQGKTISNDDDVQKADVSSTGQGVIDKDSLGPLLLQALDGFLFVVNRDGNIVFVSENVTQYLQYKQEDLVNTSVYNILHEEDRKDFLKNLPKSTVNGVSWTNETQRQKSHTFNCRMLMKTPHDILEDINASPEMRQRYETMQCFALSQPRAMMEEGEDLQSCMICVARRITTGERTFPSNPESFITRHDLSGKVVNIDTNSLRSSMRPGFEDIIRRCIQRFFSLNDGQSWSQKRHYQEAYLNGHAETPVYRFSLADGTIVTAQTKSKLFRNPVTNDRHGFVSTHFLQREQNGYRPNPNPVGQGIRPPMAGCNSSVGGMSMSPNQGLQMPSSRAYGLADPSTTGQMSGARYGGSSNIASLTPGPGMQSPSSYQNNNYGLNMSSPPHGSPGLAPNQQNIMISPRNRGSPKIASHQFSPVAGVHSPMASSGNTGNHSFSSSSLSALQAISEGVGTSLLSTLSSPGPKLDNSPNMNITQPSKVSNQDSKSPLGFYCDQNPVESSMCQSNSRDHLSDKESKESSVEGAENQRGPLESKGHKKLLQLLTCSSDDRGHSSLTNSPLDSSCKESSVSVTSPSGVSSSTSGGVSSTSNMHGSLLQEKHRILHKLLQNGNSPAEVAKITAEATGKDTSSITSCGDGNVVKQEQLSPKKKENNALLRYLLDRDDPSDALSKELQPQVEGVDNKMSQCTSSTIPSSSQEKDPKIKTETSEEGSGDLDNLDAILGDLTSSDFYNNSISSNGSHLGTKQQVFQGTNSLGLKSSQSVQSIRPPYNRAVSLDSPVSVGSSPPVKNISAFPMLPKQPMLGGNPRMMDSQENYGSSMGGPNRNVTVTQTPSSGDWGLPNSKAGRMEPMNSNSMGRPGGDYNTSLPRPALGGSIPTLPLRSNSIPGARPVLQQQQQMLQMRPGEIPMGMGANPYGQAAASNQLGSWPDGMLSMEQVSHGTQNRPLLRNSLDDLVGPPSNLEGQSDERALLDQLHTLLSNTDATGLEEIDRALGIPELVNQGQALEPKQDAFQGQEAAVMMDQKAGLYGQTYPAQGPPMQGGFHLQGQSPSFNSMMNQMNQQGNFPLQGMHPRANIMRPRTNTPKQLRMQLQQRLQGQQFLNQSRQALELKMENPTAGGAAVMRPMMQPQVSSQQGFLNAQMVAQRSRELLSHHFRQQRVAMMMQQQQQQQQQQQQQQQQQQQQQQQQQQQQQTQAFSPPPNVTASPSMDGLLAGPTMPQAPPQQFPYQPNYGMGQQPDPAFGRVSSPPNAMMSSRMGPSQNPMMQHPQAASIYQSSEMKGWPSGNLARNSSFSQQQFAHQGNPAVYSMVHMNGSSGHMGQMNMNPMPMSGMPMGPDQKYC
Chain of Nuclear receptor coactivator 2 (Homo sapiens) (Q15596 whole entry, looked up, the tested form may be a part): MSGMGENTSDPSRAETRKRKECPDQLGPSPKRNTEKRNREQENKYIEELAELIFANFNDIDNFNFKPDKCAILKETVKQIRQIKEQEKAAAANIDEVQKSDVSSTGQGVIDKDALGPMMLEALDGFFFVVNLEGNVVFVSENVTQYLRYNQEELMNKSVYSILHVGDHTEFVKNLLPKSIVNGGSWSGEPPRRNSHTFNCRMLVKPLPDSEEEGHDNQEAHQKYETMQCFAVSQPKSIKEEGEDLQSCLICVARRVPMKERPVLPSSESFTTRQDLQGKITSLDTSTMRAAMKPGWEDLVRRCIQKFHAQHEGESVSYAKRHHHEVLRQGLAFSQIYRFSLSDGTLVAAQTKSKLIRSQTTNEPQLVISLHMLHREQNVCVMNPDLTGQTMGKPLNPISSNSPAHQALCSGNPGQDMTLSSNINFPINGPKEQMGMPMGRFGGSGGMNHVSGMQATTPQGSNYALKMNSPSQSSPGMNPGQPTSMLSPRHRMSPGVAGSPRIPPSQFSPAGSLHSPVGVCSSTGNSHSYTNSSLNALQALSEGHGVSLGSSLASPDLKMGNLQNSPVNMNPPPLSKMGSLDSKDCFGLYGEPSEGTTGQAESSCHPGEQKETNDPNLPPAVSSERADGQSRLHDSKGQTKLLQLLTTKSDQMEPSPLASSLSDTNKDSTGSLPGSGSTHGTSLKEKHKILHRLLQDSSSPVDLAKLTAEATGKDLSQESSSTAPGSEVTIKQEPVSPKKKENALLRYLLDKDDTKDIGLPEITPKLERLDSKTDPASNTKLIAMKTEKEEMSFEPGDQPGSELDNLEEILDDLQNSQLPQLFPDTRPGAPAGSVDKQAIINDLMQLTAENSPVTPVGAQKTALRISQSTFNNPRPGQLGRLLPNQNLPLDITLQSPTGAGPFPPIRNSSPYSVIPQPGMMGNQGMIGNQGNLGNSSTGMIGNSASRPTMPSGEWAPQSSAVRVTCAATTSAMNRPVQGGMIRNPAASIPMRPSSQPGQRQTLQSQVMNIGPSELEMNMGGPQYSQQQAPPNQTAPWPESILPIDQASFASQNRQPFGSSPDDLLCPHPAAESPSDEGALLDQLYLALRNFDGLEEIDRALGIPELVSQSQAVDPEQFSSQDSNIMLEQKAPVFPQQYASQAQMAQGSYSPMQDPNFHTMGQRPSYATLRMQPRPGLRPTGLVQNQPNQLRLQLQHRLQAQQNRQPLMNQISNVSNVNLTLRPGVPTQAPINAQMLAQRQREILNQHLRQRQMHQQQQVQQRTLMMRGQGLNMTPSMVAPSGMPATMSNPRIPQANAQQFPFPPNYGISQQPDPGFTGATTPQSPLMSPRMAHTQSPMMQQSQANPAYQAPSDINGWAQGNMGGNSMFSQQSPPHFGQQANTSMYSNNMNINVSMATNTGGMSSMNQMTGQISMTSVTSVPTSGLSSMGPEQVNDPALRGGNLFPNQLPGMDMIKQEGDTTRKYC
Chain of COUP transcription factor 2 (Homo sapiens) (P24468 whole entry, looked up): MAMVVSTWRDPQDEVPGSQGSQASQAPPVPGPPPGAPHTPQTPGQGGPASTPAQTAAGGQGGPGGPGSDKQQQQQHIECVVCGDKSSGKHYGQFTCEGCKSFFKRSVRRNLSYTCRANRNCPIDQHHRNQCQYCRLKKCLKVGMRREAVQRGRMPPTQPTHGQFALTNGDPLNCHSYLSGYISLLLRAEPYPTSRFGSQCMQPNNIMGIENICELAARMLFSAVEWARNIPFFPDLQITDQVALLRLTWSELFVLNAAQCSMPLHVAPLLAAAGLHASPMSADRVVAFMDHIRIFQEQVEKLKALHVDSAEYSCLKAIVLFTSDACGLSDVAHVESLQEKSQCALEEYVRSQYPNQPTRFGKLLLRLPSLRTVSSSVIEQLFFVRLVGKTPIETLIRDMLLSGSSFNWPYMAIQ

Take `CCCC(=O)NC(c1ccc(N(C)C)cc1)c1ccc2cccnc2c1O` (stereo not drawn): the inhibition in [1] is 78.2% (active); in [2], 77% (active); in assay [3], 91.9% (active); in assay [4] it was 104% (active); in [5], 91.3% (active); in assay [6] it was 89.2% (active).

As to `Nc1cc(Cc2ccccc2)ccc1O`, the inhibition in assay [1] is -9.82%; in assay [2], -12.4%; in assay [3], 9.01%; in [4], 25.7%; in [5] it was 33.2%; in assay [6] it was -10.3%.

Consider `O=[N+]([O-])c1ccc(O)c(/C=N/Nc2nc3ccccc3[nH]2)c1`, for which the inhibition in assay [1] was 64% (active); in assay [2], 62.7% (active); in assay [3], 80.6% (active); in assay [4], 97.5% (active); in assay [5] it was 84.3% (active); in [6], 83% (active).

Take `N=c1c2c(n(Cc3ccccc3)c3c1CCC3)CCC2`: the inhibition in assay [1] was 19.5%; in [2] it was 44.1% (active); in assay [3], 37.3% (active); in assay [4], 79.2% (active); in [5], 72.9% (active); in assay [6], 62.4% (active).

Take `NC(=O)c1ccc(N2CCN(S(=O)(=O)c3cccs3)CC2)c([N+](=O)[O-])c1`: the inhibition in [1] was -7.6%; in assay [2] it was 34.7% (active); in assay [3], 21%; in [4], 64.7% (active); in [5], 63.9% (active); in [6], 46.1% (active).

For `CCOc1ccc(Nc2cc(C)nc(-n3nc(C)cc3C)n2)cc1`, the inhibition in [1] is 32.9%; in [2], 8.98%; in assay [3] it was 46.8% (active); in assay [4], 52.9% (active); in assay [5], 64.8% (active); in assay [6], 57.4% (active). Also, the inhibition is -8.07% in assay [7] and 16.3% in [8].

As for `CCCCC(=O)NC(c1ccc(OC)cc1)c1ccc2cccnc2c1O` (stereo not drawn), the inhibition is 28.5% in assay [1]; 14.8% in assay [2]; 8.78% in assay [3]; 17.3% in assay [4]; 18.6% in assay [5]; 27% in assay [6].

With `O=C(OCC12CC3CC(CC(C3)C1)C2)c1ccc(NCc2cc(O)ccc2O)cc1`, the inhibition is 88.3% (active) in assay [1]; 47.5% (active) in [2]; 48.6% (active) in [3]; 56.9% (active) in assay [4]; 67.2% (active) in assay [5]; 72.7% (active) in assay [6]. In addition, the inhibition in [7] was 97% (active); in assay [8], 96.5% (active).

Consider `CC(=O)Nc1ccc(Oc2sc(C(=O)c3ccccc3)c(N)c2C#N)cc1`, for which the inhibition in assay [1] is 20.5%; in assay [2] it was -3.87%; in assay [3], 35.8% (active); in assay [4], 70.9% (active); in assay [5], 66.7% (active); in [6], 7.59%. The inhibition in assay [7] is 14.6%; in [8], 32.6%.

For the compound `COc1cc(/C=N/NC(N)=S)cc(Br)c1OCc1ccccc1F`, the inhibition is 54.7% (active) in assay [1]; 14.2% in assay [2]; 33.5% (active) in [3]; 74.1% (active) in [4]; 70.8% (active) in [5]; 40.5% (active) in assay [6].

For `Cc1ccc(S(=O)(=O)Nc2cc(Cl)c(O)c3ncccc23)cc1`, the inhibition in assay [1] is 28.2%; in assay [2] it was 24.5%; in [3], 48.1% (active); in [4] it was 72.1% (active); in assay [5], 62.2% (active); in [6], 62% (active).

Regarding `CC(C)N(c1ccccc1)c1ccc(NC(=O)CCl)cc1`, the inhibition is 29.3% in [1]; -9.17% in [2]; 32.8% (active) in assay [3]; 72.4% (active) in assay [4]; 60.9% (active) in assay [5]; -7.77% in [6]. In addition, the inhibition is 17.1% in [7] and 33.1% in assay [8].

With `CCC(=O)c1ccc(O)c(CC=C(C)C)c1`, the inhibition in assay [1] was 35.8%; in assay [2] it was 23.9%; in assay [7] it was -16.9%; in assay [8] it was 14.5%.

As for `O=C(O)CCn1c(O)c(C=C2N=c3ccccc3=N2)sc1=S`, the inhibition was 12.5% in [1], 13.2% in assay [2], 34.1% in assay [7] and 72.1% (active) in [8].

For `Cc1nc([N+](=O)[O-])c(Sc2nc3ccccc3[nH]2)n1Cc1ccccc1`, the inhibition in assay [1] is 16.1%; in assay [2] it was 6.02%; in assay [7] it was -3.82%; in assay [8], 32.5%.

`CCOc1cc(/C=C/C(=O)c2ccc(C)cc2)ccc1OCC(=O)N(C)C`: the inhibition was 24.8% in assay [1], 25.1% in [2], 16.4% in assay [7] and 31.6% in assay [8].

`CC[n+]1cc(C)ccc1/C=C/c1ccc(N(C)C)cc1`: the inhibition in assay [1] was 45.1% (active); in assay [2] it was 58.8% (active); in [3], 57% (active); in assay [4], 91.7% (active); in [5], 85.7% (active); in assay [6], 80% (active). Besides, the inhibition was -0.96% in assay [9] and 62.6% (active) in assay [10].

On to `CC[C@@]1(O)C(=O)OCc2c1cc1n(c2=O)Cc2cc3c(CN(C)C)c(O)ccc3nc2-1`, for which the inhibition in assay [1] is 89.8% (active); in assay [2], 53.2% (active); in assay [4] it was 99.7% (active); in [5], 85.7% (active); in assay [7], 32.9%; in [8], 46%.

With `Cc1cccc(Nc2nc(N)nc(CCl)n2)c1C`, the inhibition in assay [1] was 62.8% (active); in [2], 31.1% (active); in [7], 14.2%; in assay [8] it was 55.7% (active).

As to `O=C(c1ccc(S(=O)(=O)c2ccc(F)cc2)c([N+](=O)[O-])c1)N1CCCCCC1`, the inhibition in [1] was 11.4%; in assay [2], 18.9%; in assay [7], 15.7%; in assay [8], 29.9%.

(Values after PubChem BioAssay.)
